Data from PubChem BioAssay (NCI).
About 83,000 compounds went through this panel and 20% of them were active in at least one assay; those are over-represented in the sample as a whole.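 A percent growth of 40 corresponds to 60% growth inhibition; 0 means no net growth; -100 means all cells died. Active threshold: below 10.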 Activity calls are given as the source filed them.

Columns and labels:
Assay in all cases: NCI-60 one-dose screen, 48 h (100 = growth as untreated, 0 = no growth, -100 = all killed)
SN12C renal = settings: 10 µM unless noted
UO-31 renal = settings: 10 µM unless noted
ACHN renal = settings: 10 µM unless noted
CAKI-1 renal = settings: 10 µM unless noted
A498 renal = settings: 10 µM unless noted
MOLT-4 leukemia = settings: 10 µM unless noted
RPMI-8226 leukemia = settings: 10 µM
OVCAR-8 ovarian = settings: 10 µM unless noted
OVCAR-5 ovarian = settings: 10 µM unless noted
OVCAR-4 ovarian = settings: 10 µM unless noted
SK-OV-3 ovarian = settings: 10 µM
IGROV1 ovarian = settings: 10 µM unless noted
OVCAR-3 ovarian = settings: 10 µM unless noted
HS 578T breast = settings: 10 µM unless noted
NCI/ADR-RES ovarian = settings: 10 µM unless noted
CCRF-CEM leukemia = settings: 10 µM unless noted
SR leukemia = settings: 10 µM unless noted
EKVX NSCLC = settings: 10 µM unless noted
TK-10 renal = settings: 10 µM unless noted

Measured: growth

c1ccc(-c2nc(N3CCOCC3)c3c4c(sc3n2)CCCCCC4)nc1
active: A498 renal -6.33%
inactive: SN12C renal 65.2% | UO-31 renal 25.9% | ACHN renal 63.4% | CAKI-1 renal 35.3% | MOLT-4 leukemia 52.7% | RPMI-8226 leukemia 33.3% | OVCAR-8 ovarian 42.4% | OVCAR-5 ovarian 57.2% | OVCAR-4 ovarian 42.2% | SK-OV-3 ovarian 65.7% | IGROV1 ovarian 42.1% | OVCAR-3 ovarian 68.2% | HS 578T breast 53.4% | NCI/ADR-RES ovarian 25.9%

O=c1nc(NO)[nH]c(=O)n1Cc1ccccc1
inactive: SN12C renal 113% | UO-31 renal 90.3% | ACHN renal 101% | CAKI-1 renal 93.1% | A498 renal 100% | CCRF-CEM leukemia 108% | MOLT-4 leukemia 109% | SR leukemia 107% | RPMI-8226 leukemia 104% | OVCAR-8 ovarian 104% | OVCAR-5 ovarian 101% | OVCAR-4 ovarian 97% | SK-OV-3 ovarian 99.3% | IGROV1 ovarian 106% | OVCAR-3 ovarian 120% | HS 578T breast 100% | NCI/ADR-RES ovarian 105%

CCOC(=O)C1=C(C)N2C(=NC3=C(CCCC/C3=C\c3ccccc3)C2c2ccccc2)S1 (configuration not stated)
inactive: SN12C renal 101% | UO-31 renal 91% | ACHN renal 102% | CAKI-1 renal 90.2% | A498 renal 92.3% | CCRF-CEM leukemia 98.3% | MOLT-4 leukemia 96.4% | SR leukemia 90.9% | RPMI-8226 leukemia 96.2% | OVCAR-8 ovarian 103% | OVCAR-5 ovarian 94.8% | OVCAR-4 ovarian 93.4% | SK-OV-3 ovarian 88.5% | IGROV1 ovarian 108% | OVCAR-3 ovarian 107% | HS 578T breast 99.6% | NCI/ADR-RES ovarian 101%

O=C1NC(=O)C(CSc2ccccc2)(c2ccccc2)N1 (configuration not stated)
inactive: EKVX NSCLC 110% | SN12C renal 103% | UO-31 renal 88.9% | ACHN renal 101% | CAKI-1 renal 87.7% | A498 renal 122% | CCRF-CEM leukemia 97.1% | MOLT-4 leukemia 97.8% | SR leukemia 89.9% | RPMI-8226 leukemia 100% | OVCAR-8 ovarian 99.3% | OVCAR-5 ovarian 107% | OVCAR-4 ovarian 111% | SK-OV-3 ovarian 101% | IGROV1 ovarian 80.4% | OVCAR-3 ovarian 124% | HS 578T breast 106% | NCI/ADR-RES ovarian 99.9%

CN1CCN(c2nc(-c3ccncc3)nc3sc4c(c23)CCCCCC4)CC1
active: HS 578T breast 5.17%
inactive: SN12C renal 67.8% | UO-31 renal 33.7% | ACHN renal 68.3% | CAKI-1 renal 46.7% | A498 renal 31.7% | CCRF-CEM leukemia 79.5% | MOLT-4 leukemia 50.9% | SR leukemia 32.5% | RPMI-8226 leukemia 69% | OVCAR-8 ovarian 82.9% | OVCAR-5 ovarian 81.3% | OVCAR-4 ovarian 71.7% | SK-OV-3 ovarian 72.9% | IGROV1 ovarian 76.2% | OVCAR-3 ovarian 93.5% | NCI/ADR-RES ovarian 64.9%

Oc1cccc(Nc2nc(-c3ccccn3)cs2)c1
inactive: SN12C renal 97.8% | UO-31 renal 73.1% | TK-10 renal 111% | ACHN renal 102% | CAKI-1 renal 111% | MOLT-4 leukemia 85.2% | SR leukemia 87.8% | RPMI-8226 leukemia 81.9% | OVCAR-8 ovarian 106% | OVCAR-5 ovarian 110% | OVCAR-4 ovarian 101% | SK-OV-3 ovarian 95.2% | IGROV1 ovarian 100% | OVCAR-3 ovarian 119% | NCI/ADR-RES ovarian 94.6%

COc1cc2nc(SCc3cc(OC)c(OC)c(OC)c3)n(-c3ccccc3OC)c(=O)c2cc1OC
inactive: SN12C renal 98% | UO-31 renal 36.3% | ACHN renal 88.5% | CAKI-1 renal 42.9% | A498 renal 25.5% | MOLT-4 leukemia 46.8% | SR leukemia 23.8% | RPMI-8226 leukemia 71.2% | OVCAR-8 ovarian 84.6% | OVCAR-5 ovarian 89% | OVCAR-4 ovarian 83.1% | SK-OV-3 ovarian 98.2% | IGROV1 ovarian 83.1% | OVCAR-3 ovarian 48.2% | HS 578T breast 60.8% | NCI/ADR-RES ovarian 62.9%

CN1CCN(C(=O)OCCOCCOC(=O)N2CCN(C)CC2)CC1
active: CCRF-CEM leukemia 8.24%
inactive: SN12C renal 99.9% | UO-31 renal 95.8% | TK-10 renal 94.5% | ACHN renal 97% | CAKI-1 renal 131% | A498 renal 93% | MOLT-4 leukemia 52.7% | SR leukemia 95% | RPMI-8226 leukemia 81% | OVCAR-8 ovarian 102% | OVCAR-5 ovarian 104% | OVCAR-4 ovarian 106% | SK-OV-3 ovarian 117% | IGROV1 ovarian 132% | OVCAR-3 ovarian 117% | HS 578T breast 111% | NCI/ADR-RES ovarian 96.3%

CCOC(=O)C1=C(C)N2C(=NC3=C(CCCC/C3=C\c3cc(OC)c(OC)c(OC)c3)C2c2cc(OC)c(OC)c(OC)c2)S1 (configuration not stated)
inactive: SN12C renal 75.2% | UO-31 renal 54.3% | ACHN renal 69.6% | CAKI-1 renal 65.6% | A498 renal 52% | CCRF-CEM leukemia 70.9% | MOLT-4 leukemia 45.3% | SR leukemia 47.4% | RPMI-8226 leukemia 32.7% | OVCAR-8 ovarian 63.6% | OVCAR-5 ovarian 85.6% | OVCAR-4 ovarian 69.3% | SK-OV-3 ovarian 77.8% | IGROV1 ovarian 71.6% | OVCAR-3 ovarian 64.5% | HS 578T breast 96.1% | NCI/ADR-RES ovarian 62.1%

CC(C)(C)[Si](C)(C)OC1[C@@H](COC(=O)NC(=O)CCl)O[C@@H](n2cnc3c(N)ncnc32)[C@H]1O[Si](C)(C)C(C)(C)C (some centres not stated)
inactive: UO-31 renal 20% | ACHN renal 61.4% | CAKI-1 renal 19.3% | A498 renal 105% | OVCAR-5 ovarian 77.4% | OVCAR-4 ovarian 36.9% | SK-OV-3 ovarian 87.8% | HS 578T breast 74.5% | NCI/ADR-RES ovarian 46.6%
active: SN12C renal -47.5% | MOLT-4 leukemia -54.7% | SR leukemia -57.5% | RPMI-8226 leukemia -29.5% | OVCAR-8 ovarian -7.49% | IGROV1 ovarian -68.3% | OVCAR-3 ovarian 0.626%

Nc1cc2[nH]c(=O)c3ccccc3c2cc1Br
inactive: EKVX NSCLC 44.7% | SN12C renal 72.8% | UO-31 renal 41.2% | TK-10 renal 45.2% | ACHN renal 93.9% | A498 renal 37.7% | CCRF-CEM leukemia 81.2% | MOLT-4 leukemia 87.3% | SR leukemia 61.9% | RPMI-8226 leukemia 76.9% | OVCAR-8 ovarian 77.6% | OVCAR-5 ovarian 60.6% | OVCAR-4 ovarian 59.2% | SK-OV-3 ovarian 87.9% | IGROV1 ovarian 59.6% | OVCAR-3 ovarian 72.1% | HS 578T breast 67% | NCI/ADR-RES ovarian 81.7%

CC(C)(C)[Si](C)(C)OC1[C@@H](COC(N)=O)O[C@@H](n2cnc3c(N)ncnc32)[C@H]1O[Si](C)(C)C(C)(C)C (some centres not stated)
active: MOLT-4 leukemia -40.1% | SR leukemia -31.8%
inactive: SN12C renal 102% | UO-31 renal 51.9% | ACHN renal 89.1% | CAKI-1 renal 91.9% | A498 renal 106% | CCRF-CEM leukemia 50.3% | OVCAR-8 ovarian 84.9% | OVCAR-5 ovarian 99.2% | OVCAR-4 ovarian 96.2% | SK-OV-3 ovarian 91.7% | IGROV1 ovarian 113% | OVCAR-3 ovarian 75.6% | HS 578T breast 88.5%

O=C1/C(=C/c2ccccc2F)CNC/C1=C\c1ccccc1F
active: SN12C renal -51.1% | UO-31 renal -89.6% | TK-10 renal -4.87% | ACHN renal -48.9% | CAKI-1 renal -52.5% | A498 renal -38.8% | CCRF-CEM leukemia -36.3% | MOLT-4 leukemia -32.5% | SR leukemia -2.72% | RPMI-8226 leukemia -27.8% | OVCAR-8 ovarian 2.92% | OVCAR-5 ovarian -41.3% | OVCAR-4 ovarian 6.6% | SK-OV-3 ovarian -45.1% | IGROV1 ovarian -6.61% | OVCAR-3 ovarian -68.6%
inactive: HS 578T breast 24.5% | NCI/ADR-RES ovarian 10.9%
